Compound activity (PubChem)
Compounds with a hit are over-represented: about 4.6% of the library has one in this group of screens.
FAS-TE inh: FAS thioesterase domain inhibitors, primary screen, biochemical, fluorescence intensity, uHTS; Fatty acid synthase (Homo sapiens), P49327; recombinant FAS-TE, OMFH fluorogenic substrate, fluorescence endpoint; inhibition, % at 15 µM; 0.67% of 360,000 active; AID 602261, 2012;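 active = compounds whose normalised, plate-corrected inhibition of enzyme fluorescence in the single-dose primary screen is 50% or more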
ADAM10 inh: human ADAM10 inhibitors, primary screen, biochemical, QFRET, HTS | recombinant ADAM10, EDANS/DABCYL FRET peptide cleavage, 3 h | inhibition, % at 7 µM | 0.62% of 370,000 active | AID 720582, 2013;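 active = inhibition above a per-campaign cutoff equal to the mean of compounds falling between control-based bounds plus 3 SD, cut at about 20% in these data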
Target sequence (O14672 214-748 limits assumed): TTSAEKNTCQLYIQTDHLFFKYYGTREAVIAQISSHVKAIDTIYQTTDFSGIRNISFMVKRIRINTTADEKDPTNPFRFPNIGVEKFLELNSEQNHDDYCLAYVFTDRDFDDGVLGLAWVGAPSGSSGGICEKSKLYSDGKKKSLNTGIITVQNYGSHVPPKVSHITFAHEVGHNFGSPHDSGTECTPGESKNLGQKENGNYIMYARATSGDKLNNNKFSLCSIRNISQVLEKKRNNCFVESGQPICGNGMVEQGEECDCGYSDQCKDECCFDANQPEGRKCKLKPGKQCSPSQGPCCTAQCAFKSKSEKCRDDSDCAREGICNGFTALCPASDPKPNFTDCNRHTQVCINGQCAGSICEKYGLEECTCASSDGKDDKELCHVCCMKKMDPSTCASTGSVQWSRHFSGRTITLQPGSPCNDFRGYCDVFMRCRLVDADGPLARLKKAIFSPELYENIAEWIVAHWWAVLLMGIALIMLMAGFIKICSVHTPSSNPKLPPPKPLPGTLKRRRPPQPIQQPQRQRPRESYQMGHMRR
ADAM17 inh: ADAM17 inhibitors, primary screen, biochemical, QFRET; recombinant ADAM17, EDANS/DABCYL FRET peptide cleavage; AID 720648, 2013; 0.83% of 370,000 active; Disintegrin and metalloproteinase domain-containing protein 17 (Homo sapiens), P78536; inhibition, % at 6.95 µM;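 active = inhibition above the mean of compounds lying between control limits plus 3 SD, set per campaign, cut at about 8.5% in these data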
GRIN3A LBD mod: binders of NR3A ligand-binding domain, primary screen, biophysical, differential scanning fluorimetry, uHTS. Glutamate receptor ionotropic, NMDA 3A (GRIN3A) ligand-binding domain. NR3A LBD differential scanning fluorimetry, Tm shift; 0% = protein alone, 100% = glycine-bound protein. Tm shift relative to glycine control, % at 25 µM. 2.5% of 340,000 active;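 active = melting temperature shift of at least 10% of the positive control shift, at one fixed dose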
proKLK7 act: proKLK7 zymogen activators, primary screen, biochemical, fluorescence intensity; Kallikrein-7 (Homo sapiens), P49862; purified proKLK7, EDANS-DABCYL substrate fluorescence; 100% is mature enzyme control, 0% vehicle; activation, % at 7 µM; 0.9% of 370,000 active;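 active = activation above the mean of all tested compounds plus 3 SD, computed per campaign excluding outliers beyond control limits, cut at about 13% in these data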
Each line names hits and unclear results; the compound was inactive in the other large screens.

Oc1cccc(NC(=S)Nc2ccc(SC(F)F)cc2)c1	GRIN3A LBD mod 16
CCOC(=O)c1sc(=S)n(-c2cc(F)ccc2F)c1N	GRIN3A LBD mod 14
CC(COc1cccc(Cl)c1)CN1CCC(C(O)(c2ccccc2)c2ccccc2)CC1 (centres undefined)	none (no result: FAS-TE inh, GRIN3A LBD mod)
CC(C)[C@@H](N)C(=O)N/N=C/c1ccc2nccnc2c1	GRIN3A LBD mod 11
C#CCCN([C@@H](CC(C)C)C(=O)OC)S(=O)(=O)c1ccccc1Br	none (no result: FAS-TE inh, GRIN3A LBD mod)
C=CCN1[C@@H](C)COc2cc(N3CCSCC3)ccc2S1(=O)=O	none (no result: FAS-TE inh, GRIN3A LBD mod)
CCc1ccc(S(=O)(=O)N2c3ccc(C)cc3C3CN(C)CCC32)cc1 (centres undefined)	none
S=C(Nc1ccccc1)Nc1cccc(Br)c1	GRIN3A LBD mod 16
Cc1nonc1NC(=O)CSc1nnc(-c2ccoc2C)n1C	GRIN3A LBD mod 20
CCOP(=O)(OCC)/C(C#N)=C/c1ccc(-c2ccc(F)cc2F)o1	GRIN3A LBD mod 13
CCN1C(=O)c2cccc3c(S(=O)(=O)Nc4ccc(O)c(C(=O)O)c4)ccc1c23	none
Cc1ccc(NC(=O)c2nc[nH]c2C(=O)NC2CCN(C(=O)OC(C)(C)C)CC2)cc1	GRIN3A LBD mod 23
N#Cc1cccc(NC(=O)OC2CC3CC2[C@H]2CCCCN2[C@H]3Cc2ccccc2)c1 (some centres undefined)	none (no result: FAS-TE inh, GRIN3A LBD mod)
CC(=O)Nc1ccc(S(=O)(=O)N2CCN(S(=O)(=O)c3ccc(NC(C)=O)cc3)CC2)cc1	none
C(=N\Nc1nc2ccccc2[nH]1)/c1c[nH]c2ccccc12	GRIN3A LBD mod 15
Cn1cc(/C=C2\SC(=S)N(NC(=O)c3ccccc3Cl)C2=O)c2ccccc21	GRIN3A LBD mod 12
O=C(CSc1ccc([N+](=O)[O-])cn1)Nc1ccc2[nH]c(=O)[nH]c2c1	none
CC(C)OC(=O)C(C(=O)C(F)(F)F)c1cc(NS(=O)(=O)c2ccc3ccccc3c2)c2ccccc2c1O (centres undefined)	GRIN3A LBD mod 24 (no result: ADAM10 inh, ADAM17 inh, proKLK7 act)
Cc1noc(C)c1C(=O)OCC(=O)NC1CC1	GRIN3A LBD mod 16.3
COc1ccc(C2CC(=O)C(c3cccc(C)c3)=CN2Cc2ccccc2)cc1 (centres undefined)	none (no result: FAS-TE inh, GRIN3A LBD mod)
CCc1ccc(C(=O)CSc2n[nH]c(-c3ccncc3)n2)cc1	none
Nc1nc(/C=C/c2ccc(F)cc2)nc(-c2ccccc2O)n1	GRIN3A LBD mod 16
O=C(NNC(=O)c1ccncc1)Nc1ccc(N=Nc2ccccc2)cc1	GRIN3A LBD mod 21
COc1cc(NC(=O)c2nccnc2N)cc(C(=O)Nc2cccc(C(F)(F)F)c2)c1	none
CC(=O)Nc1ccc(NC(=O)Nc2ccc(C)c(C)c2)cc1	GRIN3A LBD mod 13
CCOc1ccc(-n2nc3ccc(NC(=O)c4ccc5c(c4)OCCO5)cc3n2)cc1	GRIN3A LBD mod 19
Cc1ccc(S(=O)(=O)N2CCN(CC(=O)N/N=C/c3ccc(C)o3)CC2)cc1	GRIN3A LBD mod 32
CCOC(=O)C1CCN(S(=O)(=O)c2ccccc2)CC1	none
CSc1nnc2c3cc(F)ccc3n(Cc3ccccc3)c2n1	GRIN3A LBD mod 39
O=C(CC1S/C(=N/N=C/c2cccs2)NC1=O)Nc1ccc(Cl)c(Cl)c1 (centres undefined)	GRIN3A LBD mod 28
Cc1ccccc1-c1nc(NC(C)C)nc2ccsc12	none (no result: GRIN3A LBD mod)
Nc1cc(-c2ccncc2)c[nH]c1=O	GRIN3A LBD mod 13
O=C(N/N=C/c1c[nH]c2ccc(Br)cc12)c1ccccn1	GRIN3A LBD mod 10.2
O=C(CSc1nc2ccccc2n1S(=O)(=O)c1ccccc1)N1CCCCC1	GRIN3A LBD mod 14
O=c1c2c(ncn2C2CCCC2)n(Cc2ccccc2)c(=O)n1CCOc1ccccc1	GRIN3A LBD mod 15
COC(=O)[C@H](Cc1ccccc1)N1C[C@@H](N2CCC[C@H]2C)CS1(=O)=O	none (no result: FAS-TE inh, GRIN3A LBD mod)
O=C(N/N=C/c1c(Cl)cccc1Cl)C(=O)NC1CC1	GRIN3A LBD mod 10
Cn1c(SC/C=C/c2ccccc2)nnc1-c1cccnc1	none (no result: FAS-TE inh, GRIN3A LBD mod)
C=CCN1[C@H](CO)[C@H](c2ccc(Br)cc2)[C@@H]1C#N	none (no result: FAS-TE inh, GRIN3A LBD mod)
C[C@H]1C(c2ccccc2F)O[C@]2(C[C@H](O)c3ccccc3O2)C[C@@H]1O (some centres undefined)	none (no result: FAS-TE inh, GRIN3A LBD mod)
CCn1cc(C(=O)NC(C)C)c(=O)c2cc(F)c(N3CCN(C(=O)c4ccco4)CC3)cc21	GRIN3A LBD mod 11.9
COc1ccc(-c2cc(-c3nnc(SCC(=O)Nc4nccs4)n3N)[nH]n2)cc1	none (no result: FAS-TE inh, GRIN3A LBD mod)
CCN(C(=O)COC(=O)c1cc([N+](=O)[O-])ccc1N1CCOCC1)C1CCS(=O)(=O)C1 (centres undefined)	none
COc1cc(/C=C/C(O)=C/C(=O)/C=C/c2ccc(O)cc2)ccc1O	GRIN3A LBD mod 23
O=C(N/N=C/c1ccc(-c2cccc([N+](=O)[O-])c2)o1)[C@H]1C[C@@H]1c1ccccc1	GRIN3A LBD mod 15
Cc1ccc(NC(=O)CSc2nc(N)c3c4c(sc3n2)CSC(C)(C)C4)cc1	GRIN3A LBD mod 23.6
CC(=O)Oc1cccc(/C=C2\Sc3ccccc3C2=O)c1	GRIN3A LBD mod 17.0
O=C(CN1CCN(S(=O)(=O)c2ccc(F)cc2)CC1)c1ccc(O)c(O)c1	none
C[C@H]1/C=C/CC(=O)N[C@@H](c2ccccc2)[C@@H](C)/C=C/CC(=O)N[C@H]1c1ccccc1	none (no result: FAS-TE inh, GRIN3A LBD mod)
Cc1ccc(-n2c(SCC(=O)Nc3ccccc3-c3ccccc3)nnc2-c2cccs2)cc1	none (no result: FAS-TE inh, GRIN3A LBD mod)
COc1ccc(CN2C[C@]3(C=C4CCCCC4n4c(=O)n(-c5ccccc5)c(=O)n43)N(C(=O)OCc3ccccc3)C2=NC(=O)c2ccccc2)c(OC)c1 (some centres undefined)	none (no result: FAS-TE inh, GRIN3A LBD mod)
Oc1ccc(C[C@H]2CNC(=S)N2CCc2cc(C(F)(F)F)cc(C(F)(F)F)c2)cc1	GRIN3A LBD mod 31.1
